Compound activity: PubChem, Bradner/Qi Labs at DFCI
The entries come from a sample that favours hits as a whole.
CBX7 inh: CBX7 chromodomain binding inhibitors, primary screen, biochemical, AlphaScreen; AlphaScreen His6-CBX7 / biotin-H3K27me3 peptide binding; stronger effect = lower value; AID 1224903, 2016; actives 1.1% (n = 66,000); normalised signal (fraction of DMSO) (concentration not given with the values); in the data active means normalised signal below about 0.5
Target sequence (O95931 whole entry, looked up): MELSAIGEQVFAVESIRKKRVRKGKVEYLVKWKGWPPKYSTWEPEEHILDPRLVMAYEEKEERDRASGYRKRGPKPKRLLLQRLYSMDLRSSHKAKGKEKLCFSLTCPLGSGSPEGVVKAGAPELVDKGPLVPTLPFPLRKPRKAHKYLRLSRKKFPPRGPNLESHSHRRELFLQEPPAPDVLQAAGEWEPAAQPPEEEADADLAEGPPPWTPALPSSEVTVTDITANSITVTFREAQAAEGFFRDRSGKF
* hit, by the source's call; ! = a repeat was not active.

Screening Cc1cccnc1NC(=O)C1CCN(S(=O)(=O)c2c(C)noc2/C=C/c2cccs2)CC1 returned CBX7 inh 0.97.
CCOc1ccccc1Nc1nc(-c2c(C)nc3sccn23)cs1 was read as CBX7 inh 1.
`Cc1ccc(OCc2nc(C#N)c(N3CCN(c4ccccc4)CC3)o2)cc1` gave CBX7 inh 0.46*.
Cc1ccccc1N1C(=O)c2ccccc2C1Nc1ccccc1F (centres undefined) was read as CBX7 inh 0.94.
For Cc1ccc(-c2csc(NC(=O)c3ccc(S(=O)(=O)N(C)c4ccccc4)cc3)n2)cc1 the results were CBX7 inh 1.
Oc1ccc(-c2nc(-c3ccccc3)c(-c3ccccc3)[nH]2)cc1 was read as CBX7 inh 0.42*!.
`Cc1nc2cc(-c3ccccc3)nn2c(C)c1CCC(=O)NCc1ccccc1Cl` gave CBX7 inh 0.99.
Screening COc1ccc(Nc2c(-c3ccccn3)nc3cc(C)ccn23)cc1 returned CBX7 inh 0*.
Screening COc1ccc(-c2cc3ccccc3n2CC(O)CN2CCCCCC2)cc1 (centres undefined) returned CBX7 inh 1.2.
N#Cc1nc(COc2ccccc2F)oc1N1CCN(c2ccccc2)CC1 was read as CBX7 inh 0.48*.
Screening c1ccc(-c2nc3ccccn3c2Nc2ccc3c(c2)OCCO3)cc1 returned CBX7 inh 1.3.
Screening FC(F)(F)c1cc(-c2ccc(Cl)cc2)nc(N2CCCCC2)n1 returned CBX7 inh 1.9.
`CCn1c(C(=O)N2CCCC(C(=O)N3CCN(c4cccc(C)c4)C(C)C3)C2)cc2sccc21` (centres undefined) gave CBX7 inh 0.6.
For Cc1ccc(N2CCN(C(=O)Cn3nc(Cc4ccncc4)c4ccccc4c3=O)CC2C)cc1 (centres undefined) the results were CBX7 inh 1.
`COc1ccc(-c2noc(CCC(=O)NCc3ccccc3OC)n2)cc1` gave CBX7 inh 1.
Screening COC(=O)C1CC(=O)N(c2ccc(OC)cc2)C1 (centres undefined) returned CBX7 inh 0.9.
CN1CCN(c2oc(COc3ccc(F)cc3)nc2C#N)CC1 was read as CBX7 inh 1.
Cc1cccc(NC(=O)CSc2nnc(CNC(=O)c3c(F)cccc3Cl)o2)c1 was read as CBX7 inh 1.1.
For Cc1c(C)n(CC(O)CN2CCCCCC2)c2ccccc12 (centres undefined) the results were CBX7 inh 1.
`CCn1cnc2cc(NCc3ccc(Br)cc3)ccc21` gave CBX7 inh 0.96.
`CC(=O)Nc1ccccc1-c1nc2ccc(C(=O)NCc3ccccn3)cc2[nH]c1=O` gave CBX7 inh 1.2.
For O=C(CC(C(=O)N1CCc2ccccc21)n1ccnc1)NCCN1CCCCCC1 (centres undefined) the results were CBX7 inh 0.34*.
Screening Cc1cccn2c(Nc3ccc4c(c3)OCO4)c(-c3ccccn3)nc12 returned CBX7 inh 0.75.
For O=C(CSc1nnnn1-c1ccc(Cl)cc1)Nc1ccccc1Cl the results were CBX7 inh 0.86.
For O=C(c1cc(Nc2cccc(C(F)(F)F)c2)nc2ccccc12)N1CCC2(CC1)OCCO2 the results were CBX7 inh 1.3.
For Cc1ccccc1-c1nc(C(=O)NCCCN2CCOCC2)c(C)o1 the results were CBX7 inh 1.
`CCN(CC)c1ccc(Nc2nc(-c3c(C)nc4sccn34)cs2)cc1` gave CBX7 inh 0.1*.
`Cc1ccccc1-c1noc(-c2cc(-c3ccncc3)nc3ccccc23)n1` gave CBX7 inh 0.75.
CCOc1ccc(NC(=O)c2cnc(Nc3ccc(OC)cc3)c3ccccc23)cc1 was read as CBX7 inh 0.97.
CCCN1C(=O)C(O)(CC(=O)c2ccc(C(C)C)cc2)c2cc(Br)ccc21 (centres undefined) was read as CBX7 inh 0.14*.
For O=C(c1cnc(N2CCN(c3ncccn3)CC2)c2ccccc12)N1CCN(c2ccccn2)CC1 the results were CBX7 inh 1.
`CCOC(=O)N1CCN(C(=O)C2CCN(C(=O)c3cc4sccc4n3CC)CC2)CC1` gave CBX7 inh 0.92.
For Clc1ccc2nc(-c3ccccn3)c(Nc3ccc4c(c3)OCO4)n2c1 the results were CBX7 inh 0.58.
For CC1CCCC(NC(=O)c2cc(=O)[nH]c3ccc(S(=O)(=O)N4CCCCCC4)cc23)C1C (centres undefined) the results were CBX7 inh 1.
`CC(=O)Nc1nc(C)c(-c2csc(Nc3ccccc3)n2)s1` gave CBX7 inh 0.51.
Screening COc1ccc(Cl)cc1Nc1nc(-c2sc(C)nc2C)cs1 returned CBX7 inh 0.99.
For O=C(NCc1cccnc1)C1CCN(C(=O)c2cnn(-c3ccccc3)c2-n2cccc2)CC1 the results were CBX7 inh 1.
`CC(C)c1ccc(-c2cc(C(=O)O)c3cc(Br)ccc3n2)cc1` gave CBX7 inh 1.1.
For O=C(CCCCCN1C(=O)c2ccccc2C1=O)Nc1ccc(Br)c2cccnc12 the results were CBX7 inh 0.98.
Screening NC(=O)c1c(NC(=O)CN2CCCCC2)sc2c1CCCC2 returned CBX7 inh 0.96.
For CC1CCN(S(=O)(=O)c2ccc(NC(=O)c3ccc(C(C)(C)C)cc3)cc2)CC1 the results were CBX7 inh 1.1.
`CCc1cccc(C)c1N(C(=O)Cn1c(C)nc2ccccc21)C(C)COC` (centres undefined) gave CBX7 inh 1.
Screening O=C(NC1CCCCCCC1)C1c2cccn2CC(=O)N1C1CC1 (centres undefined) returned CBX7 inh 0.98.
For Brc1ccc(-c2nc(-c3ccccc3)c(-c3ccc(Sc4ccccc4)cc3)[nH]2)cc1 the results were CBX7 inh 0.86.
Screening CCOc1ccc(C2c3[nH]c4ccccc4c3CCN2C(=O)c2cccc(Br)c2)cc1 (centres undefined) returned CBX7 inh 0.68.
Cc1c(C)n(CC(O)CNC2CCCCC2)c2ccccc12 (centres undefined) was read as CBX7 inh 0.98.
For CCOC(=O)c1cc(-c2ccccc2)n(-c2ccc(C(=O)Nc3ccc(F)cc3)cc2)c1C the results were CBX7 inh 0.78.
`CC1CCCC(NC(=O)CCc2cn(Cc3ccccc3)c3ccccc23)C1C` (centres undefined) gave CBX7 inh 0.95.
Screening CCC(C)NC(=O)Cn1cnc2scc(-c3ccc(C)cc3)c2c1=O (centres undefined) returned CBX7 inh 0.94.
Screening Cc1cccn2c(Nc3ccc(C(C)C)cc3)c(-c3ccccn3)nc12 returned CBX7 inh 0.26*.
Screening COc1ccc(Nc2nc(-c3ccc(Br)cc3)cs2)cc1 returned CBX7 inh 0.9.
Screening CCCCC(=O)Nc1c2c(nc3c1CCC3)CCCC2 returned CBX7 inh 1.
Cc1ccc(-c2cc(C(=O)N(C)Cc3cnn(C)c3C)c3ccccc3n2)cc1C was read as CBX7 inh 1.
O=C(CSc1nc(Nc2ccc(F)cc2)c2ccccc2n1)NCC1CCCO1 (centres undefined) was read as CBX7 inh 1.
`CC(C)Cc1ccc(-c2csc(Nc3ccc4c(c3)OCO4)n2)cc1` gave CBX7 inh 0.19*!.
